# Measured values published in PubChem BioAssay AID1745856 (National Center for Advancing Translational Sciences (NCATS), 2022).
# About 270 (0.23%) of roughly 120,000 compounds were called active. Another 5% or so got no clear call; they are omitted. The list comes from a sample in which actives are over-represented; it also holds similar structures and randomly drawn compounds. Values without a mark were called inactive. Calls follow the shape of the full dose curve.
# Assay: Primary qHTS Assay for Foot and Mouth Disease Virus Antivirals against NCGC Sytravon and CBC Compound Libraries: Firefly Luciferase Signal; also: nearly all actives have a fitted effect of over 60% in size
# Settings: FMDV antiviral cell assay; series mostly up to 57.5 µM; activity change, negative = inhibition: at the top concentration
# % is scaled to controls: 0 for no effect and ±100 for the full control effect; potency is read from the fitted curve at half-maximal effect.
SMILES,"activity change, negative = inhibition [%]",Potency
CC(C)c1cccc(NC(=O)Cc2c[nH]c3ccccc23)c1,18.7,–
COc1ccc2c(C)c(CC(=O)N3CCN(c4ccccn4)CC3)c(=O)oc2c1OC,-12.5,–
Cc1ccc(CCNC(=O)c2noc(C)c2Cn2nc(C)cc2C)cc1,0.415,–
C=CCn1c(-n2nc(C)cc2C)nc2c1c(=O)n(CCOCC)c(=O)n2C,8.16,–
CC(Sc1nnc(CCC(N)=O)n1C1CC1)C(=O)c1c[nH]c2ccccc12 (stereo not drawn),0.749,–
CCCCN(CCCNC(=O)c1cc(Nc2ccccc2OC)nc2ccccc12)c1ccccc1,-0.272,–
Cn1c(=O)[nH]c(=O)c2c1nc(NC1CCCCC1)n2CCCc1ccccc1,-4.08,–
Cc1cc(=O)oc2cc(OCC(=O)Nc3ccc(S(=O)(=O)N4CCOCC4)cc3)ccc12,-5.69,–
Cn1cc2c(C(F)(F)F)cc(=O)n(CCC(=O)O)c2n1,6.41,–
COc1ccccc1Oc1coc2cc(OCc3ccc(Cl)cc3)ccc2c1=O,21.1,–
Cc1ccc(-c2ccc(CCC(=O)O)n2NC(=O)c2ccc(F)cc2)cc1,21.6,–
CCCCC(CC)CNC(=O)CCCCn1c(=O)[nH]c2ccsc2c1=O (stereo not drawn),-10.5,–
Cc1cc(-c2ccc(C)c(S(=O)(=O)N3c4ccccc4CC3C)c2)on1 (stereo not drawn),–,14.1 µM (active)
CCSc1ncc(Cl)c(C(=O)Nc2cc(C)ccc2C)n1,-12.3,–
CCOc1cc(-c2nnc(SCC(=O)NC3CCCCC3)nc2-c2ccc(OC)c(OCC)c2)ccc1OC,-17.6,–
O=S(Cc1ccccc1)Cc1cccc(F)c1 (stereo not drawn),2.48,–
C(=N\N=C(c1ccccc1)c1ccccc1)/c1c[nH]c2ccccc12,0,–
CC(=O)Nc1ccc(C(=O)COc2ncnc3sccc23)cc1,18.7,–
CCCc1cc(=O)oc2cc(OCC(=O)NCc3ccc(S(N)(=O)=O)cc3)ccc12,0.254,–
CC(C(=O)Nc1cccc(C#N)c1)n1nnc(-c2cccc(C(F)(F)F)c2)n1 (stereo not drawn),-10.8,–
CC(NC(=O)C(=O)Nc1cc(Cl)ccc1Cl)c1ccccc1 (stereo not drawn),0,–
CC(C)CNC(=O)COC(=O)Cc1nn(C)c(=O)c2ccccc12,3.32,–
Cc1ccc(-c2nc(CC(=O)NCc3ccc(Cl)cc3)cs2)o1,11,–

SMILES,"activity change, negative = inhibition [%]",Potency
CCOc1ccccc1-c1nn2c(CN3CCCCC3)nnc2s1,-3.75,–
CCCn1c(NC(=O)c2oc3ccc(OC)cc3c2C)nc2ccccc21,6.06,–
COc1ccccc1-c1nc(C#N)c(NCc2ccccc2)o1,0,–
O=C(CN1CCN(CC(=O)Nc2ccccc2C(=O)c2ccccc2)CC1)Nc1cccc(F)c1,-12,–
COC(=O)c1ccc(S(=O)(=O)Nc2cccc(C(=O)OC)c2)cc1,6.65,–
Cc1oc(C)c(C(=O)Nc2ccccc2O)c1C,0,–
COc1ccc2c(C)c(CC(=O)NCc3ccccc3Cl)c(=O)oc2c1,17.9,–
COC(=O)CCCn1c(C)cc(C(=O)COC(=O)c2nccnc2N)c1C,155,–
CCc1cccc(CC)c1NC(=O)CC(C)(C(=O)O)c1ccccc1 (stereo not drawn),-1.95,–
Cn1ccnc1C(NC(=O)Cc1ccsc1)c1ccccc1F (stereo not drawn),-5.78,–
N#C/C(=C/c1ccco1)c1nc2ccccc2[nH]1,181,–
CCOC(=O)C1=C(C)NC(=O)NC1c1ccc(C(=O)OC)cc1 (stereo not drawn),48.5,–
Cc1nccn1CCc1nc2cc(NC(=O)C(C)C)ccc2n1C,-8.8,–
CCOC(=O)C1(C(C)=O)CC(C(=O)c2ccccc2)C(c2ccccc2)C(C(=O)c2ccccc2)C1 (stereo not drawn),1.77,–
Cc1ccc(C(=O)NC2CCSC2=O)cc1C (stereo not drawn),0,–
COC1CC(OC2CCC3(C=O)[C@H]4CCC5(C)C(C6=CC(=O)OC6)CCC5(O)[C@@H]4CCC3(O)C2)OC(C)C1O (stereo partly drawn),–,0.282 µM (active)
CC(Cn1cccn1)NC(=O)c1cc(Cl)c2c(c1)OCO2 (stereo not drawn),0,–
CC(NC(=O)Cn1nnn(-c2ccccc2)c1=O)c1ccccc1 (stereo not drawn),-1.05,–
Cc1ccc(-c2csc3c2NC(=O)CC3c2ccc(C)cc2)cc1 (stereo not drawn),7.72,–
O=C(Cc1ccccc1)Nc1ccc2oc(-c3ccc(F)cc3)nc2c1,108,–
COc1ccc2c(c1OC)C(=O)OC2Nc1nc(-c2ccccc2)cs1 (stereo not drawn),–,28.2 µM (active)
Cc1cc(O)c2c(C)c(CC(=O)Nc3nc4ccccc4[nH]3)c(=O)oc2c1,1.93,–
Cn1c(=O)[nH]c(=O)c2c(C(=O)O)cc(C3CC3)nc21,3.96,–

SMILES,"activity change, negative = inhibition [%]",Potency
COc1ccc(C=O)cc1OCc1c(F)cccc1Cl,7.96,–
CCCNc1c(NC(=O)Nc2ccccc2C)c(=O)oc2ccccc12,15.8,–
CCOc1ccc(N(Cc2ccccc2)C(=O)c2nc(SCC)ncc2Cl)cc1,0,–
CCCc1cc(=O)oc2c(C)c(OCC(=O)OC(C)C)ccc12,9.01,–
Fc1ccc(N=Cc2cccc(Oc3ccccc3)c2)c(F)c1F,8.8,–
CCCCC(CC)CNc1ncnc2sccc12 (stereo not drawn),–,8.91 µM (active)
CCC1CN(S(=O)(=O)c2cc(-c3cc(C)no3)ccc2C)c2cc(C)ccc2O1 (stereo not drawn),29.8,–
COc1ccc(-c2cc(C(F)(F)F)nc(S(=O)(=O)CCC(=O)NCc3ccccc3)n2)cc1,17.2,–
N#Cc1ccccc1NC(=O)c1cnc2ccccc2n1,177,–
CCN(CC)c1ccc(NS(=O)(=O)c2cc(-c3cc(C)no3)ccc2C)c(C)c1,-2.71,–
Cc1occc1-c1nnc(SCC(=O)N2c3ccccc3CC2C)o1 (stereo not drawn),5.98,–
Cc1ccc(-c2cc(-c3ccccc3)c(C#N)c(SCCS(=O)Cc3ccccc3)n2)cc1 (stereo not drawn),-13,–
O=C(CN1CCN(C(=O)c2nn(Cc3ccccc3)c(=O)c3ccccc23)CC1)Nc1ccc(F)cc1,29.2,–
CCOc1ccc2c(c1)cc(C(=O)Nc1cc(OC)ccc1OC)n2C,6.52,–
O=C(Nc1cccc(I)c1)c1ccc2c3c(cccc13)CC2,81.5,–
N#Cc1ccccc1N=Cc1ccc2ccccc2c1,92.7,–
C=C(C)C#CC(Cc1ccccc1)NCC1CC1 (stereo not drawn),4.99,–
COc1nc2ccccc2nc1N1CCC(C(=O)Nc2ccccc2F)CC1,1.54,–
COc1ccc(C2CC(=O)Nc3c2c(=O)nc2c(C)cccn32)cc1OC (stereo not drawn),-5.25,–
[O-]/[N+](=C\c1ccc2ccccc2n1)c1ccccc1,204,–
Cc1ccc(NC(=O)COC(=O)c2ccc(C3Nc4ccccc4S(=O)(=O)N3)cc2)cc1 (stereo not drawn),2.63,–
CC(Oc1ccccc1F)C(=O)Nc1c(F)cccc1F (stereo not drawn),-5.6,–
